Results filed as inconclusive are left out. The source made the active and inactive calls. Unless noted, calls come from the whole dose curve; as a rule, active = well fitted curve in the direction sought with a large enough effect; inconclusive = small, poorly fitted or top-dose-only effect, or another doubt; inactive = no such curve, though single readings can be large; an effect the other way counts as inactive or inconclusive.
Key:
[1] = biological target: Luciferin 4-monooxygenase (Photinus pyralis) (UniProt P08659); assay: Biochemical firefly luciferase enzyme assay for NPC (AID 624030);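 note: purified P. pyralis luciferase at 10 nM with luciferin and ATP substrate; nearly all actives have a fitted effect of over 70% in size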
In short: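 Purified P. pyralis luciferase at 10 nM in 50 mM Tris Acetate (final), luminescence read within 5 minutes of enzyme addition to compounds. Activity normalised to PTC124 versus DMSO; concentration-response curves classed by r2, magnitude and activity.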

[2] = S16 Schwann cell viability assay (CellTiter-Glo assay) (AID 624031);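 note: native untransfected S16 rat Schwann cells; nearly all actives have a fitted effect of over 70% in size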
In short: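 Counter-screen for cytotoxicity: parental S16 rat Schwann cells lacking the PMP22 reporters, treated 24 h with compound, viability from cellular ATP by CellTiter-Glo luminescence, normalized to DMSO (0%) and no-cell wells.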

[3] = S16 Schwann cell PMP22 intronic element firefly luciferase assay (AID 624032); note: nearly all actives have a fitted effect of over 30% in size
In short: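 Rat S16 Schwann cells stably carrying firefly luciferase driven by a PMP22 intronic element, in 10% FBS, treated 24 h at 37 C. ONE-Glo luminescence normalized to PTC124 control and DMSO (0%); curves classed by r2, magnitude and activity.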

[4] = S16 Schwann cell PMP22 intronic element beta-lactamase assay (AID 624044; calls by dose curve; note: nearly all actives have a fitted effect of over 15% in size)
In short: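 Rat S16 Schwann cells with beta-Lac driven by a PMP22 intronic element, compound-treated 24 h at 37 °C. LiveBLAzer FRET B/G read: 460 nm normalized to potassium clavulanate vs DMSO; 535 nm FRET as viability; concentration-effect curves classified.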

C2A = assay: qHTS profiling for inhibitors of Plasmodium falciparum proliferation (AID 504749); note: nearly all actives have a fitted effect of over 60% in size; conditions: P. falciparum in erythrocytes, SYBR Green DNA, 72 h; series mostly up to 28.7 µM
In short: (§1)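 Readout was DNA-dye fluorescence from lysed cultures, ex 485/em 535 nm. Parasitized red cells had grown 72 h with compound; data scaled between 0.29 uM artemisinin and DMSO wells and corrected using vehicle-only plates.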

CP217 = assay: as above; conditions: P. falciparum in erythrocytes, SYBR Green DNA, 72 h; series mostly up to 28.7 µM
In short: as §1

CP237 = assay: as above; conditions: P. falciparum in erythrocytes, SYBR Green DNA, 72 h; series mostly up to 28.7 µM
In short: as §1

CP250 = assay: as above; conditions: P. falciparum in erythrocytes, SYBR Green DNA, 72 h; series mostly up to 28.7 µM
In short: as §1

CP252 = assay: as above; conditions: P. falciparum in erythrocytes, SYBR Green DNA, 72 h; series mostly up to 28.7 µM
In short: as §1

CP256 = assay: as above; conditions: P. falciparum in erythrocytes, SYBR Green DNA, 72 h; series mostly up to 28.7 µM
In short: as §1

CP260 = assay: as above; conditions: P. falciparum in erythrocytes, SYBR Green DNA, 72 h; series mostly up to 28.7 µM
In short: as §1

Dd2 = assay: as above; conditions: P. falciparum in erythrocytes, SYBR Green DNA, 72 h; series mostly up to 28.7 µM
In short: as §1

ECU = assay: as above; conditions: P. falciparum in erythrocytes, SYBR Green DNA, 72 h; series mostly up to 28.7 µM
In short: as §1

ICS = assay: as above; conditions: P. falciparum in erythrocytes, SYBR Green DNA, 72 h; series mostly up to 28.7 µM
In short: as §1

JCK = assay: as above; conditions: P. falciparum in erythrocytes, SYBR Green DNA, 72 h; series mostly up to 28.7 µM
In short: as §1

N140 = assay: as above; conditions: P. falciparum in erythrocytes, SYBR Green DNA, 72 h; series mostly up to 28.7 µM
In short: as §1

P93_24 = assay: as above; conditions: P. falciparum in erythrocytes, SYBR Green DNA, 72 h; series mostly up to 28.7 µM
In short: as §1

SC27B = assay: as above; conditions: P. falciparum in erythrocytes, SYBR Green DNA, 72 h; series mostly up to 28.7 µM
In short: as §1

Measured: Potency

Sequence of Luciferin 4-monooxygenase (Photinus pyralis) (P08659 whole entry, looked up): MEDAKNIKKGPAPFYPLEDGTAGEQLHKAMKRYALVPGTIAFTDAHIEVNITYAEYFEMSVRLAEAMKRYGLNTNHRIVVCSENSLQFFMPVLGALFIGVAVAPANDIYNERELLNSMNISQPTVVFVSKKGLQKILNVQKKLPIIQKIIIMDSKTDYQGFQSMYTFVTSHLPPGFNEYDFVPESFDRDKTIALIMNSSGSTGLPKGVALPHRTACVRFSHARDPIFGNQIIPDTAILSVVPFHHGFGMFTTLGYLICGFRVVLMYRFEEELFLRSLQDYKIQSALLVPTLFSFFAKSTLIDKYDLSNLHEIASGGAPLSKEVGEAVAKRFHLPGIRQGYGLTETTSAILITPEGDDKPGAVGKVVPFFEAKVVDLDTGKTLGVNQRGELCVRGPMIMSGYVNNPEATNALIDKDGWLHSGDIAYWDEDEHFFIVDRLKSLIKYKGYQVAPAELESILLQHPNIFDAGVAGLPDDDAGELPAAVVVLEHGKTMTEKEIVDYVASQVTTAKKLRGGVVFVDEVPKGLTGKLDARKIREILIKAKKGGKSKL

CC(=O)OC1CC2CCC1(C)C2(C)C (stereo not drawn)
inactive: all assays above

Source: PubChem BioAssay (NCATS)
